From PubChem BioAssay (NCI) come the findings set out here.

About 83,000 compounds went through this panel and 20% of them were active in at least one assay; those are over-represented in the sample as a whole.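 Negative percent growth values reflect cell death: -40 means 40% of the cells present at the start died, and -100 means all died.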 Values without a mark were called inactive. Activity calls are given as the source filed them. How the source made its calls: active means growth percent below 10; inactive means the rest.

In one assay the test system is NCI-H23 lung. The assay can be described thus: NCI-60 one-dose screen, 48 h (100 = growth as untreated, 0 = no growth, -100 = all killed). The note with it: 10 µM unless noted.
For `ClCCN(CCCl)C(c1ccccc1)c1ccc(Cl)cc1` (stereo unspecified), the growth is 77.3%.
Same read-out and setting: the same measure for `CCCCn1cc(C(=O)/C(C#N)=C/c2cc3ccccc3nc2Cl)c2cc(OC)ccc21`: 92.8%; for `CCCCNCCc1ccccn1`: 99.9%; for `CC(=O)C1C(=O)N(C)C(=O)N(C)C1=O`: 121%.
The same measure, in the same setting: the same measure for `CC1(C)N=C(N)N=C(N)N1c1cccc(C(=O)Nc2cccc(S(=O)(=O)F)c2)c1`: 107%; for `C[C@]12CC[C@@H]3C4=C(CC[C@H]3[C@@H]1CC[C@@H]2O)CC(=O)CC4`: 98.3%.
For `NC(Cc1ccc2c(c1)OCO2)c1ccc2c(c1)OCO2` (stereo unspecified), the growth was 105%.
Still for that read-out and setting: the same measure for `COc1ccc(-c2ccc(OC)c(OC)c2OC)cc1`: 46.1%; for `CC[C@@]1(C2O[C@@H](C3O[C@@](O)(CC)[C@H](C)C[C@@H]3C)C[C@@H]2C)CC[C@H]([C@]2(C)CCC3(C[C@H](O)[C@@H](C)[C@@H]([C@H](C)[C@@H](OC)[C@H](C)C(=O)O)O3)O2)O1` (stereo partly specified): 16.5%; for `CC1(C)N=C(N)N=C(N)N1c1ccc(CCCCc2ccc(S(=O)(=O)F)cc2)c(Cl)c1`: 29.8%.
Take `COc1ccc(C2=NN(c3ccccc3)C(c3sc(N(CCCl)CCCl)nc3Cl)C2)cc1` (stereo unspecified): the growth was 76.7%.
Regarding `N#CC1c2ccccc2C=CN1C(=O)c1ccc(N(CCCl)CCCl)cc1` (stereo unspecified), the growth was 89.3%.
Still for that read-out and setting: the same measure for `CSc1ccccc1NP1(=O)OCC(C)([N+](=O)[O-])CO1` (stereo unspecified): 106%.
The same measure, in the same setting: the figure for `Cc1ccc(N)cc1[As]=[As]c1cc(N)ccc1C` (stereo unspecified) is -56.4% (active); for `CCC(C)[C@H]1O[C@]2(C=C[C@@H]1C)C[C@@H]1C[C@@H](C/C=C(\C)[C@@H](OC3C[C@H](OC)C(O[C@H]4C[C@H](OC)[C@@H](O)[C@H](C)O4)[C@H](C)O3)[C@@H](C)/C=C/C=C3\CO[C@@H]4[C@H](O)C(C)=C[C@@H](C(=O)O1)[C@]34O)O2` (stereo partly specified) it is 5.82% (active); for `CC1(C)N=C(N)N=C(N)N1c1ccc(CCCCc2ccc(S(=O)(=O)F)cc2)cc1` it is 39.4%.
Still for that read-out and setting: the same measure for `Cc1ccc(C(=O)C2CN(C)CCC2(O)c2ccc(C)cc2)cc1` (stereo unspecified): 103%.
Regarding `O=S(=O)(O)c1ccc(-c2ccc([As](=O)(O)O)cc2)cc1`, the growth was 105%.
Same read-out and setting: the figure for `O=C1NC(=O)C(CN2C(=O)C3(c4ccccc42)[C@H](Cl)C(=O)N3c2ccccc2)C(=O)N1` (stereo partly specified) is 69.1%.
The same measure, in the same setting: the figure for `O=[N+]([O-])c1cc([N+](=O)[O-])c(Cl)c(Cl)c1Cl` is 43%; for `C=CCC1(CC)C(=O)NC(=S)NC1=O` it is 100%; for `CCC[CH2][Sn]([CH2]CCC)([CH2]CCC)[O]C(=O)CC` it is -87.1% (active).
Consider `O=C(NCc1ccc([N+](=O)[O-])cc1)Nc1ccc(S(=O)(=O)F)cc1`, for which the growth was 81.3%.
Take `n1nc(-c2nonc2-c2nn[nH]n2)n[nH]1`: the growth was 102%.
Still for that read-out and setting: the same measure for `CC1(C)N=C(N)N=C(N)N1c1ccc(OCCCCOc2ccc(S(=O)(=O)F)cc2)c(Cl)c1`: 20%.
`CCCCOC(=O)c1ccccc1C(=O)O.CCCCOC(=O)c1ccccc1C(=O)O.[Cu+2]`: the growth is 107%.
On the same count and under the same terms, the same measure for `O=[N+]([O-])c1ccc2cnn(CSP(=S)(c3ccccc3)c3ccccc3)c2c1`: 67.4%.
As for `NC(=O)C(Cl)Cl`, the growth is 108%.
Take `CCN(CC)c1ccc(C=C2C(=O)NC(=S)NC2=O)cc1`: the growth is 93.4%.
On to `[O]=[Sn]([CH]1CCCCC1)[CH]1CCCCC1`, for which the growth was -93.5% (active).
As for `ClCCN(CCCl)c1nc(Cl)c(C2CC(c3ccccc3)=NN2c2ccccc2)s1` (stereo unspecified), the growth was 86.8%.
In the case of `CC(=O)C1CCC2C3CC=C4CC(OC(=O)Cc5ccc(N(CCCl)CCCl)cc5)CCC4(C)C3CCC12C` (stereo unspecified), the growth is 96.6%.
For `Cc1ccccc1O`, the growth was 105%.
Same read-out and setting: the figure for `O=[N+]([O-])c1ccccc1N1CCNCC1` is 96.4%; for `CC(=O)Nc1ccc(C=C2C(=O)NC(=O)NC2=O)cc1` it is 101%.

The subject of the next assay is NCI-H226 lung. Described as above. The settings on record: 10 µM unless noted.
As to `Oc1ccccc1OB(Oc1ccccc1O)N(CCCl)CCCl`, the growth is 101%.
Regarding `C/C(=N/OC(=O)N(C)C)c1cc(Cl)ccc1Cl`, the growth was 99.4%.
Regarding `C/C(=N/OC(=O)N(C)C)c1ccc(Cl)cc1Cl`, the growth is 104%.
`CNC(=O)Oc1ccccc1-c1ccccc1`: the growth was 113%.
Same read-out and setting: the figure for `Clc1ccc(SSC(Cl)(Cl)Cl)cc1` is 110%.

Another assay relates to NCI-H322M lung. Described as above. The settings on record: 10 µM unless noted.
On to `CCCCn1cc(C(=O)/C(C#N)=C/c2cc3ccccc3nc2Cl)c2cc(OC)ccc21`, for which the growth is 98%.
Turning to `CCCCNCCc1ccccn1`, the growth was 113%.
Still for that read-out and setting: the same measure for `CC(=O)C1C(=O)N(C)C(=O)N(C)C1=O`: 107%; for `CC1(C)N=C(N)N=C(N)N1c1cccc(C(=O)Nc2cccc(S(=O)(=O)F)c2)c1`: 100%.
The same measure, in the same setting: the same measure for `C[C@]12CC[C@@H]3C4=C(CC[C@H]3[C@@H]1CC[C@@H]2O)CC(=O)CC4`: 109%; for `COc1ccc(-c2ccc(OC)c(OC)c2OC)cc1`: 36%.
Consider `CC[C@@]1(C2O[C@@H](C3O[C@@](O)(CC)[C@H](C)C[C@@H]3C)C[C@@H]2C)CC[C@H]([C@]2(C)CCC3(C[C@H](O)[C@@H](C)[C@@H]([C@H](C)[C@@H](OC)[C@H](C)C(=O)O)O3)O2)O1` (stereo partly specified), for which the growth was 38.8%.
Regarding `CC1(C)N=C(N)N=C(N)N1c1ccc(CCCCc2ccc(S(=O)(=O)F)cc2)c(Cl)c1`, the growth was 43.1%.
On the same count and under the same terms, the figure for `COc1ccc(C2=NN(c3ccccc3)C(c3sc(N(CCCl)CCCl)nc3Cl)C2)cc1` (stereo unspecified) is 92.7%; for `CSc1ccccc1NP1(=O)OCC(C)([N+](=O)[O-])CO1` (stereo unspecified) it is 126%; for `Cc1ccc(N)cc1[As]=[As]c1cc(N)ccc1C` (stereo unspecified) it is 50.3%.
As to `CCC(C)[C@H]1O[C@]2(C=C[C@@H]1C)C[C@@H]1C[C@@H](C/C=C(\C)[C@@H](OC3C[C@H](OC)C(O[C@H]4C[C@H](OC)[C@@H](O)[C@H](C)O4)[C@H](C)O3)[C@@H](C)/C=C/C=C3\CO[C@@H]4[C@H](O)C(C)=C[C@@H](C(=O)O1)[C@]34O)O2` (stereo partly specified), the growth was 25.7%.
Same read-out and setting: the same measure for `CC1(C)N=C(N)N=C(N)N1c1ccc(CCCCc2ccc(S(=O)(=O)F)cc2)cc1`: 31.2%.
Regarding `Cc1ccc(C(=O)C2CN(C)CCC2(O)c2ccc(C)cc2)cc1` (stereo unspecified), the growth was 113%.
As to `O=S(=O)(O)c1ccc(-c2ccc([As](=O)(O)O)cc2)cc1`, the growth was 104%.
Same read-out and setting: the figure for `O=C1NC(=O)C(CN2C(=O)C3(c4ccccc42)[C@H](Cl)C(=O)N3c2ccccc2)C(=O)N1` (stereo partly specified) is 90.6%; for `O=[N+]([O-])c1cc([N+](=O)[O-])c(Cl)c(Cl)c1Cl` it is 96.5%; for `CCC[CH2][Sn]([CH2]CCC)([CH2]CCC)[O]C(=O)CC` it is -95.2% (active).
On the same count and under the same terms, the figure for `O=C(NCc1ccc([N+](=O)[O-])cc1)Nc1ccc(S(=O)(=O)F)cc1` is 88.3%; for `CC1(C)N=C(N)N=C(N)N1c1ccc(OCCCCOc2ccc(S(=O)(=O)F)cc2)c(Cl)c1` it is 23.2%; for `CCCCOC(=O)c1ccccc1C(=O)O.CCCCOC(=O)c1ccccc1C(=O)O.[Cu+2]` it is 104%.
Still for that read-out and setting: the same measure for `O=[N+]([O-])c1ccc2cnn(CSP(=S)(c3ccccc3)c3ccccc3)c2c1`: 92.9%; for `NC(=O)C(Cl)Cl`: 94.4%; for `CCN(CC)c1ccc(C=C2C(=O)NC(=S)NC2=O)cc1`: 104%.
For the molecule `Clc1ccc(SSC(Cl)(Cl)Cl)cc1`, the growth was 112%.
Same read-out and setting: the same measure for `[O]=[Sn]([CH]1CCCCC1)[CH]1CCCCC1`: -96.7% (active).
The same measure, in the same setting: the figure for `ClCCN(CCCl)c1nc(Cl)c(C2CC(c3ccccc3)=NN2c2ccccc2)s1` (stereo unspecified) is 86.9%; for `CC(=O)C1CCC2C3CC=C4CC(OC(=O)Cc5ccc(N(CCCl)CCCl)cc5)CCC4(C)C3CCC12C` (stereo unspecified) it is 119%.
The same measure, in the same setting: the same measure for `Cc1ccccc1O`: 114%; for `O=[N+]([O-])c1ccccc1N1CCNCC1`: 96%; for `CC(=O)Nc1ccc(C=C2C(=O)NC(=O)NC2=O)cc1`: 104%.
